# According to PubChem BioAssay (Tox21):
# Several values for one entry are separate records, joined by “and”; a condition that tells them apart may be missing. Identical values can stand only once. A number with no mark means an inactive call. Records with an inconclusive call do not appear. Entries that show only a call come without a potency. Activity calls are given as the source filed them. Unless noted, calls follow the shape of the dose curve; as a rule, active = well fitted curve in the direction sought with a large enough effect in the repeat runs; inconclusive = weak or mixed curves; inactive = no such curve, though single readings can be large; an effect the other way counts as inactive or inconclusive.
# Key:
# [1] = qHTS assay to identify small molecule antagonists of the glucocorticoid receptor (GR) signaling pathway - cell viability counter screen (AID 720693); also: nearly all actives have a fitted effect of over 55% in size
# [2] = qHTS assay for identifying genotoxic compounds that show differential cytotoxicity against isogenic chicken DT40 cell lines with known DNA damage response pathways - wild type cell line (AID 743012); also: nearly all actives have a fitted effect of over 60% in size; also: potency is read from the fitted curve at half-maximal effect
# Outline: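 Quantitative HTS on parental DT40 cells: 40 h compound treatment at 37 C/5% CO2, with viability then determined by CellTiter-Glo luminescence. Values serve as the DNA repair-proficient reference for differential cytotoxicity.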
# [3] = qHTS assay for identifying genotoxic compounds that show differential cytotoxicity against isogenic chicken DT40 cell lines with known DNA damage response pathways - Rev3 mutant cell line (AID 743014); also: nearly all actives have a fitted effect of over 55% in size; also: potency is read from the fitted curve at half-maximal effect
# [4] = qHTS assay for identifying genotoxic compounds that show differential cytotoxicity against isogenic chicken DT40 cell lines with known DNA damage response pathways - Rad54/Ku70 mutant cell line (AID 743015); also: nearly all actives have a fitted effect of over 60% in size
# [5] = qHTS assay to identify small molecule antagonists of the androgen receptor (AR) signaling pathway - cell viability counter screen (AID 743033; also: nearly all actives have a fitted effect of over 45% in size)
# [6] = qHTS assay to identify small molecule antagonists of the androgen receptor (AR) signaling pathway using the MDA cell line - cell viability counter screen (AID 743041; also: nearly all actives have a fitted effect of over 45% in size)
# Outline: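 Viability counter screen run alongside the AR antagonist reporter: cells seeded 5 h before compound, R1881 added, 16 h incubation at 37C without CO2, fluorescent CellTiter-Fluor signal quantified.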
# [7] = qHTS assay to identify small molecule antagonists of the thyroid receptor (TR) signaling pathway - cell viability counter screen (AID 743064); also: nearly all actives have a fitted effect of over 50% in size
# Outline: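 GH3.TRE-Luc rat pituitary cells dosed after 4 hr plating, co-stimulated with T3 at 1 nM final, incubated 23.5 h at 37 C. Viability measured in the same wells by CellTiter-Fluor fluorescence after 30 min further at 37 C.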
# [8] = tested on: thyroid hormone receptor (rat, GH3 cells); test: qHTS assay to identify small molecule agonists of the thyroid receptor (TR) signaling pathway (AID 743066; calls by dose curve)
# [9] = molecular target: Estrogen receptor (Homo sapiens) (UniProt P03372); test: qHTS assay to identify small molecule antagonists of the estrogen receptor alpha (ER-alpha) signaling pathway (AID 743069; active = well fitted curve in the direction sought with a large enough effect in the signal ratio in the repeat runs, not every such curve was filed as active; the % refers to the signal ratio)
# Sequence of Estrogen receptor (Homo sapiens) (P03372 whole entry, looked up): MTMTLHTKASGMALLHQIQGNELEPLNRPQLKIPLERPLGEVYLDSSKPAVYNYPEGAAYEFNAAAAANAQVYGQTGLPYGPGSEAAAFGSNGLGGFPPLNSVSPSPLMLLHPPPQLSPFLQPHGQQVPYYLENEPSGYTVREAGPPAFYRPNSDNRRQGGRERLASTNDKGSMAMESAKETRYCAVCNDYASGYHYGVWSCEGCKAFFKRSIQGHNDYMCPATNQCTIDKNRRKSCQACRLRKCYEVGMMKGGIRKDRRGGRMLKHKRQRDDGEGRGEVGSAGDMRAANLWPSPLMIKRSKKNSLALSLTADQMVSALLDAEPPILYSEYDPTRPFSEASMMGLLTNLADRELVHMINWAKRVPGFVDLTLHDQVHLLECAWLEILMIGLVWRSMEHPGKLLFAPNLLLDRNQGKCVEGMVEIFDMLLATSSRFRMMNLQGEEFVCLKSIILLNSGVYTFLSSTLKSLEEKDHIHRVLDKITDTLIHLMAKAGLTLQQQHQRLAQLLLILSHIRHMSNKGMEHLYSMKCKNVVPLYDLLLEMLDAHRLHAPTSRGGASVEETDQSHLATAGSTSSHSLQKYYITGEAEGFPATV
# Outline: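 Estradiol-stimulated ER-alpha-UAS-bla HEK293 cells, 18 hr compound exposure at 37C. LiveBLAzer B/G substrate, 2 hr RT, fluorescence read.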
# [10] = qHTS assay to identify small molecule antagonists of the estrogen receptor alpha (ER-alpha) signaling pathway - cell viability counter screen (AID 743074; calls by dose curve;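 also: HEK293 cells carrying ER-alpha-UAS-bla reporter stimulated with 17beta-estradiol; nearly all actives have a fitted effect of over 45% in size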)
# [11] = molecular target: Estrogen receptor (Homo sapiens) (UniProt P03372); test: qHTS assay to identify small molecule agonists of the estrogen receptor alpha (ER-alpha) signaling pathway (AID 743075; calls by dose curve;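 also: HEK293 GripTite cells with ER-alpha and UAS-driven beta-lactamase reporter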)
# [12] = molecular target: Estrogen receptor (Homo sapiens) (UniProt P03372); test: qHTS assay to identify small molecule agonists of the estrogen receptor alpha (ER-alpha) signaling pathway using the BG1 cell line (AID 743079); settings: BG1Luc4E2 cells, ERE-luciferase agonist, 22 h; also: nearly all actives have a fitted effect of over 20% in size
# [13] = qHTS assay to identify small molecule antagonists of the estrogen receptor alpha (ER-alpha) signaling pathway using the BG1 cell line (AID 743080; calls by dose curve;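 also: BG1 cells stimulated with 17beta-estradiol alongside compound; nearly all actives have a fitted effect of over 25% in size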)
# Outline: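 After 5 days in phenol-red-free 10% charcoal-stripped FBS medium, BG1-Luc-4E2 cells were seeded, left 24 h at 37 C, co-treated with compounds and 17beta-estradiol for 21.5 h, then assayed for viability and luciferase.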
# [14] = qHTS assay to identify small molecule antagonists of the estrogen receptor alpha (ER-alpha) signaling pathway using the BG1 cell line - cell viability counter screen (AID 743081);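 also: compound given together with 17beta-estradiol as the ER stimulus; nearly all actives have a fitted effect of over 45% in size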
# Aromatase (Homo sapiens) = Aromatase (Homo sapiens) (UniProt P11511); test: qHTS assay to identify aromatase inhibitors (AID 743083); also: nearly all actives have a fitted effect of over 55% in size
# Sequence of Aromatase (Homo sapiens) (P11511 whole entry, looked up): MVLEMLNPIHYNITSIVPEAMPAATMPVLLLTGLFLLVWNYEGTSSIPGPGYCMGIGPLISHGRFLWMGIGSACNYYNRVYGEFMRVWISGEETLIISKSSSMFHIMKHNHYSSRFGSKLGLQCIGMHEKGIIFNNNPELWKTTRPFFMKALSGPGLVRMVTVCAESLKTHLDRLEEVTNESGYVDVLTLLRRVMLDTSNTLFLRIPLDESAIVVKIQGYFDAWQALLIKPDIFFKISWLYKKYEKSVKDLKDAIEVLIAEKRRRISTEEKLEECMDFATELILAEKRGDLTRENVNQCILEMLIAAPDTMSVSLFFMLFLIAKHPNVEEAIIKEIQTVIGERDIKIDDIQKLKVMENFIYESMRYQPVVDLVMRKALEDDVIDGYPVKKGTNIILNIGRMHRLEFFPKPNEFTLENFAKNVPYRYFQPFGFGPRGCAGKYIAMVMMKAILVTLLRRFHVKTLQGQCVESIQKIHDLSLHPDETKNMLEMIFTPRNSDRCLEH
# [15] = qHTS assay to identify small molecule antagonists of the thyroid receptor (TR) signaling pathway (AID 743065); also: nearly all actives have a fitted effect of over 55% in size; also: potency is read from the fitted curve at half-maximal effect
# Outline: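 GH3.TRE-Luc rat pituitary cells carrying two TR response elements driving luciferase were plated for 4 h, given compound plus 1 nM T3 (final), and incubated 23.5 h at 37 C. ONE-Glo luminescence measured reporter inhibition; CellTiter-Fluor fluorescence tracked cytotoxicity.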
# [16] = molecular target: Androgen receptor (Homo sapiens) (UniProt P10275); test: qHTS assay to identify small molecule antagonists of the androgen receptor (AR) signaling pathway (AID 743035; active = well fitted inhibition curve with a large enough effect in the signal ratio in the repeat runs, not every such curve was filed as active; the % refers to the signal ratio)
# Sequence of Androgen receptor (Homo sapiens) (P10275 whole entry, looked up): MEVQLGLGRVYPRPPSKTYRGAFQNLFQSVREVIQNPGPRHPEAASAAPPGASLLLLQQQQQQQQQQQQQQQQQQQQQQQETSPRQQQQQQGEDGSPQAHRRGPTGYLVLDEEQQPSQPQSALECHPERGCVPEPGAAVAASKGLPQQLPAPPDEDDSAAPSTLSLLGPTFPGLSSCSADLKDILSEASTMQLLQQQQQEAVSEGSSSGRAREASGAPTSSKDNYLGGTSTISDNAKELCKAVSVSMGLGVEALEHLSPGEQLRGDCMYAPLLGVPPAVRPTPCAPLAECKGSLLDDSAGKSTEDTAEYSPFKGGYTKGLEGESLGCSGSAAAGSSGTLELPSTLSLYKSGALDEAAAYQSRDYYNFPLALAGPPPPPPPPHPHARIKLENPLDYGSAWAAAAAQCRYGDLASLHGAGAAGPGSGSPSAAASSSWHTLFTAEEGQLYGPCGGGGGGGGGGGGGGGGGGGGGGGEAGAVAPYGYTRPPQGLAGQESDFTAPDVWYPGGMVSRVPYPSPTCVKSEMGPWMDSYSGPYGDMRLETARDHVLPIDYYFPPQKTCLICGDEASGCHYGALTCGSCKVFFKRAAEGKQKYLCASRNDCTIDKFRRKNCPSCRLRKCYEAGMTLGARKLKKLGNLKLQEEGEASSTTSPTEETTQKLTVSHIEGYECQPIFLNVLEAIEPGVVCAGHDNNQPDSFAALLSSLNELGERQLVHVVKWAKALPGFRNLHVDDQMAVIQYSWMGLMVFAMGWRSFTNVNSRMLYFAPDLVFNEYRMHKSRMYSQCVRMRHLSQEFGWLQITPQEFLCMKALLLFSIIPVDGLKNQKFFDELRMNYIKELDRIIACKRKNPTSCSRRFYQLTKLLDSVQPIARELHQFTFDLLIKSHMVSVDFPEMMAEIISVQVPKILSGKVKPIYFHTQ
# Outline: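 Cell line: GeneBLAzer AR-UAS-bla GripTite (HEK293). Stimulus: R1881 added after compound. Exposure: 16 h, 37C, 5% CO2. Readout: LiveBLAzer B/G FRET fluorescence after 2 h at room temperature.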
# [17] = molecular target: Androgen receptor (Homo sapiens) (UniProt P10275); test: qHTS assay to identify small molecule agonists of the androgen receptor (AR) signaling pathway (AID 743036; active = well fitted activation curve with a large enough effect in the signal ratio in the repeat runs, with a control signal flat, not every such curve was filed as active; the % refers to the signal ratio)
# Outline: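 AR-UAS-bla HEK293 cells, plated 4 h before dosing, were treated with compound for 16 h at 37C. beta-Lactamase reporter read after 2 h with LiveBLAzer B/G FRET substrate at room temperature.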
# [18] = molecular target: Androgen receptor (Homo sapiens) (UniProt P10275); test: qHTS assay to identify small molecule agonists of the androgen receptor (AR) signaling pathway using the MDA cell line (AID 743040; also: nearly all actives have a fitted effect of over 20% in size)
# Outline: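 Luminescence from ONE-Glo, read after 30 min at room temperature, reflects MMTV-driven luciferase in MDA-kb2 cells (AR- and GR-responsive). Treatment lasted 16 h at 37C, 0% CO2.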
# [19] = molecular target: Androgen receptor (Homo sapiens) (UniProt P10275); test: qHTS assay to identify small molecule antagonists of the androgen receptor (AR) signaling pathway using the MDA cell line (AID 743042; also: nearly all actives have a fitted effect of over 55% in size)
# Outline: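 MDA-kb2 cells (human breast carcinoma, stably carrying an MMTV-luciferase reporter responsive to AR and GR) were plated at 3,000 cells/well and preincubated 5 hr at 37C, then given compound plus R1881 agonist for 16 h. ONE-Glo luminescence was read.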
structure (smiles),measurement,setting,value
C=CC1CC=CCC1 (stereo unspecified),Potency,[1],inactive
same,Potency,[2],inactive
same,Potency,[3],inactive
same,Potency,[4],inactive
same,Potency,[5],inactive
same,Potency,[6],inactive
same,Potency,[7],inactive
same,Potency,[8],inactive
same,Potency,[9],inactive
same,outcome,[10],inactive
same,Potency,[11],inactive
same,activation,[12]; at 70.3 µM (top of the series),11%
same,Potency,[13],inactive
same,Potency,[14],inactive
same,Potency,Aromatase (Homo sapiens),inactive
CNC(=O)O/N=C(\C)SC,Potency,[1],inactive
same,Potency,[2],inactive
same,Potency,[3],inactive
same,Potency,[5],inactive
same,Potency,[6],inactive
same,Potency,[7],inactive
same,Potency,[15],inactive
same,Potency,[8],inactive
same,Potency,[14],inactive
same,Potency,Aromatase (Homo sapiens),inactive
O=C(O)c1cccc(Cl)c1,Potency,[1],inactive
same,Potency,[2],inactive
same,Potency,[3],inactive
same,Potency,[4],inactive
same,Potency,[6],inactive
same,Potency,[7],inactive
same,Potency,[8],inactive
same,Potency,[9],inactive
same,outcome,[10],inactive
same,Potency,[11],inactive
same,activation,[12]; at 70.3 µM (top of the series),2.91%
same,Potency,[13],inactive
same,Potency,[14],inactive
same,Potency,Aromatase (Homo sapiens),inactive
CNC(=O)Oc1c(C(C)(C)C)cc(C)cc1C(C)(C)C,Potency,[1],inactive
same,Potency,[2],inactive
same,Potency,[3],inactive
same,Potency,[5],inactive
same,Potency,[16],inactive
same,outcome,[17],inactive
same,Potency,[18],inactive
same,Potency,[6],inactive
same,outcome,[19],inactive
same,Potency,[7],inactive
same,Potency,[15],inactive
same,Potency,[8],inactive
same,outcome,[10],inactive
same,Potency,[14],inactive
same,Potency,Aromatase (Homo sapiens),inactive
ClC(Br)Br,Potency,[1],inactive
same,Potency,[2],inactive
same,Potency,[3],inactive
same,Potency,[5],inactive
same,Potency,[6],inactive
same,Potency,[7],inactive
same,Potency,[15],inactive
same,Potency,[8],inactive
same,Potency,[9],inactive
same,outcome,[10],inactive
same,Potency,[11],inactive
same,activation,[12]; at 70.3 µM (top of the series),1.01%
same,Potency,[13],inactive
same,Potency,[14],inactive
same,Potency,Aromatase (Homo sapiens),inactive
[As]#[In],Potency,[1],inactive
same,Potency,[2],inactive
same,Potency,[3],inactive
same,Potency,[5],inactive
same,Potency,[6],inactive
same,Potency,[7],inactive
same,Potency,[15],inactive
same,Potency,[8],inactive
same,outcome,[10],inactive
same,Potency,[14],inactive
same,Potency,Aromatase (Homo sapiens),inactive
O=C(Nc1ccccc1)N(Cc1ccc(Cl)cc1)C1CCCC1,Potency,[1],inactive
same,Potency,[2],3.86 µM (active)
same,Potency,[3],0.611 µM (active)
same,Potency,[6],inactive
same,Potency,[15],21.7 µM (active)
same,Potency,[8],inactive
same,outcome,[10],inactive
same,Potency,[14],inactive
same,Potency,Aromatase (Homo sapiens),inactive
[O]=[Cd],Potency,[1],inactive
same,Potency,[2],inactive
same,Potency,[3],inactive
same,Potency,[5],inactive
same,Potency,[6],inactive
same,Potency,[7],inactive
same,Potency,[15],inactive
same,Potency,[8],inactive
same,Potency,[9],inactive
same,outcome,[10],inactive
same,Potency,[11],inactive
same,activation,[12]; at 70.3 µM (top of the series),-13.8% and 18.3%
same,Potency,[13],inactive
same,Potency,[14],inactive
same,Potency,Aromatase (Homo sapiens),inactive
CCCCc1c(C)nc(NCC)[nH]c1=O,Potency,[1],inactive
same,Potency,[2],inactive
same,Potency,[3],inactive
same,Potency,[5],inactive
same,Potency,[6],inactive
same,Potency,[7],inactive
same,Potency,[8],inactive
same,Potency,[9],inactive
same,outcome,[10],inactive
same,Potency,[11],inactive
same,activation,[12]; at 70.3 µM (top of the series),0.176%
same,Potency,[13],inactive
same,Potency,[14],inactive
same,Potency,Aromatase (Homo sapiens),inactive
CCC(Cl)[N+](=O)[O-] (stereo unspecified),Potency,[1],inactive
same,Potency,[2],inactive
same,Potency,[3],inactive
same,Potency,[5],inactive
same,Potency,[6],inactive
same,Potency,[7],inactive
same,Potency,[8],inactive
same,Potency,[9],inactive
same,outcome,[10],inactive
same,Potency,[11],inactive
same,activation,[12]; at 95 µM (top of the series),-4.86%
same,Potency,[13],inactive
same,Potency,[14],inactive
same,Potency,Aromatase (Homo sapiens),inactive
N#CC(Cl)(Cl)Cl,Potency,[1],inactive
same,Potency,[2],inactive
same,Potency,[3],inactive
same,Potency,[5],inactive
same,Potency,[16],inactive
same,outcome,[17],inactive
same,Potency,[18],inactive
same,Potency,[6],inactive
same,outcome,[19],inactive
same,Potency,[15],inactive
same,Potency,[8],inactive
same,Potency,[9],inactive
same,outcome,[10],inactive
same,Potency,[11],inactive
same,activation,[12]; at 70.3 µM (top of the series),-6.23%
same,Potency,[13],inactive
same,Potency,[14],inactive
same,Potency,Aromatase (Homo sapiens),inactive
COC(C)(C)C,Potency,[1],inactive
same,Potency,[2],inactive
same,Potency,[3],inactive
same,Potency,[4],inactive
same,Potency,[6],inactive
same,Potency,[7],inactive
same,Potency,[15],inactive
same,Potency,[8],inactive
same,outcome,[10],inactive
same,Potency,[14],inactive
same,Potency,Aromatase (Homo sapiens),inactive
NC(=O)O,Potency,[1],inactive
same,Potency,[2],inactive
same,Potency,[3],inactive
same,Potency,[5],inactive
same,Potency,[6],inactive
same,Potency,[7],inactive
same,Potency,[15],inactive
same,Potency,[8],inactive
same,Potency,[9],inactive
same,outcome,[10],inactive
same,Potency,[11],inactive
same,activation,[12]; at 70.3 µM (top of the series),-5.63%
same,Potency,[13],inactive
same,Potency,[14],inactive
same,Potency,Aromatase (Homo sapiens),inactive
